For nine molecules, growth inhibition results are on record in PubChem BioAssay (NCI).

Experiment [1] is described as follows: NCI Yeast Anticancer Drug Screen. Data for the rad50 strain (AID 155).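 Note: 0% = growth of vehicle-only cultures of the same strain.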 The settings on record: S. cerevisiae rad50 strain growth inhibition, hits give high values. In a few lines:
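Yeast carrying a defined DNA repair defect were exposed to test compounds, and growth was compared with vehicle-treated controls to give percent inhibition.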

Experiment [2] can be described thus: NCI Yeast Anticancer Drug Screen. Data for the mec2-1 strain (AID 157). To be noted: S. cerevisiae mec2-1 strain, hits give high values. In a few lines:
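Readout is yeast growth inhibition, normalised to vehicle-treated controls, in the mec2-1 strain exposed to compound.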

Experiment [3] in a line: NCI Yeast Anticancer Drug Screen. Data for the sgs1 mgt1 strain (AID 161).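 Note: 0% = growth of cultures given vehicle only.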 To be noted: S. cerevisiae sgs1 mgt1 strain, hits give high values. In a few lines:
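Compounds are added to genetically altered yeast, and growth is compared with cultures given vehicle alone to give percent inhibition.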

Experiment [4] in a line: NCI Yeast Anticancer Drug Screen. Data for the cln2 rad14 strain (AID 165).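 Note: 0% = growth equal to vehicle treated cultures.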 The settings on record: S. cerevisiae cln2 rad14 strain, hits give high values. In a few lines: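 Relative to vehicle controls, growth inhibition of compound-treated cln2 rad14 yeast was recorded.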
Experiment [5] is described as follows: NCI Yeast Anticancer Drug Screen. Data for the bub3 strain (AID 167). To be noted: S. cerevisiae bub3 mutant strain, hits give high values. In short, it runs like this: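 Compounds were applied to a genetically altered yeast strain carrying a cell-cycle control defect. Growth inhibition was scored against vehicle-treated controls.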
A short description of experiment [6]: NCI Yeast Anticancer Drug Screen. Data for the mlh1 rad18 strain (AID 175). The settings on record: S. cerevisiae mlh1 rad18 strain growth inhibition, hits give high values. In a few lines: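 Test agents were incubated with a yeast strain of defined genotype (DNA damage repair defect). Inhibition of growth was derived by comparison with vehicle-exposed cultures.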

Where [7] appears, read: at 5.0 µM (retest, dose inferred, filed as 0.5).
[8] abbreviates: at 50.0 µM (retest, dose inferred, filed as 5.0).

Each structure is given as a SMILES string. The panel holds about 79,000 compounds, 15% with a hit somewhere; the sample as a whole holds those more often. Unmarked numbers belong to inactive results. Activity calls are given as the source filed them. Cut-off read from the data, not from the text of the source: active = growth inhibition above about 70%; inactive = the rest.

For `O=C1/C(=C/c2ccc(Cl)cc2)CSC/C1=C\c1ccc(Cl)cc1`, the growth inhibition in experiment [1] (setting [7]) was 23%; in experiment [1] (setting [8]), 37%; in experiment [1] (at 50.0 µM), 2.35%; in experiment [2] (setting [7]), 12%; in experiment [2] (setting [8]), 37%; in experiment [2] (at 50.0 µM) it was 4%. For the same molecule, the growth inhibition is 19% in experiment [3] (setting [7]); 53% in experiment [3] (setting [8]); 9.35% in experiment [3] (at 50.0 µM); 18% in experiment [4] (setting [7]); 34% in experiment [4] (setting [8]); -2.2% in experiment [4] (at 50.0 µM). The growth inhibition in experiment [5] (setting [7]) is 25%; in experiment [5] (setting [8]), 62%; in experiment [5] (at 50.0 µM) it was 5.55%; in experiment [6] (setting [7]) it was 16%; in experiment [6] (setting [8]), 42%; in experiment [6] (at 50.0 µM), -9.1%.

For the molecule `CN(C)c1ccc(/C=C(\C#N)c2cccc(Cl)c2)cc1`, the growth inhibition was 1% in experiment [1] (setting [7]); -8% in experiment [1] (setting [8]); 16.7% in experiment [1] (at 50.0 µM); -1% in experiment [2] (setting [7]); 1% in experiment [2] (setting [8]); 18% in experiment [2] (at 50.0 µM). The growth inhibition in experiment [3] (setting [7]) was 4%; in experiment [3] (setting [8]), 12%; in experiment [3] (at 50.0 µM), 10.8%; in experiment [4] (setting [7]) it was -3%; in experiment [4] (setting [8]), -25%; in experiment [4] (at 50.0 µM), 69.4%. In addition, the growth inhibition in experiment [5] (setting [7]) was 5%; in experiment [5] (setting [8]), 14%; in experiment [5] (at 50.0 µM), 13.7%; in experiment [6] (setting [7]) it was -3%; in experiment [6] (setting [8]) it was -11%; in experiment [6] (at 50.0 µM), -4.75%.

Regarding `CCCCCCCCCCCCCCCC[N+](C)(C)CCCCCC(=O)OC`, the growth inhibition in experiment [1] (setting [7]) is 99% (active); in experiment [1] (setting [8]) it was 99% (active); in experiment [1] (at 50.0 µM) it was 98.9% (active); in experiment [2] (setting [7]), 100% (active); in experiment [2] (setting [8]), 100% (active); in experiment [2] (at 50.0 µM), 99.1% (active). Also, the growth inhibition is 100% (active) in experiment [3] (setting [7]); 100% (active) in experiment [3] (setting [8]); 99% (active) in experiment [3] (at 50.0 µM); 99% (active) in experiment [4] (setting [7]); 99% (active) in experiment [4] (setting [8]); 97.4% (active) in experiment [4] (at 50.0 µM). The growth inhibition in experiment [5] (setting [7]) was 100% (active); in experiment [5] (setting [8]) it was 100% (active); in experiment [5] (at 50.0 µM) it was 98.5% (active); in experiment [6] (setting [7]) it was 100% (active); in experiment [6] (setting [8]), 100% (active); in experiment [6] (at 50.0 µM), 98.7% (active).

Consider `CC(C)[C@@H]1CC[C@@H](C)C[C@H]1OC(=O)NN`, for which the growth inhibition in experiment [1] (setting [7]) is -8%; in experiment [1] (setting [8]), 72% (active); in experiment [1] (at 50.0 µM), 89.5% (active); in experiment [2] (setting [7]) it was -30%; in experiment [2] (setting [8]), 53%; in experiment [2] (at 50.0 µM), 90.3% (active). Besides, the growth inhibition in experiment [3] (setting [7]) was -8%; in experiment [3] (setting [8]) it was 70% (active); in experiment [3] (at 50.0 µM) it was 91.2% (active); in experiment [4] (setting [7]), 1%; in experiment [4] (setting [8]), -2%; in experiment [4] (at 50.0 µM), 59.6%. Also, the growth inhibition in experiment [5] (setting [7]) is 6%; in experiment [5] (setting [8]) it was 84% (active); in experiment [5] (at 50.0 µM), 80.5% (active); in experiment [6] (setting [7]), -6%; in experiment [6] (setting [8]) it was 68%; in experiment [6] (at 50.0 µM), 95.3% (active).

Regarding `CC(=O)C1(C(C)=O)C2=C(C(=O)C(Cl)=C(Cl)C2=O)N2C=CC=CC21` (configuration not stated), the growth inhibition in experiment [1] (setting [7]) is 85% (active); in experiment [1] (setting [8]), 95% (active); in experiment [1] (at 50.0 µM) it was 98.3% (active); in experiment [2] (setting [7]), 81% (active); in experiment [2] (setting [8]) it was 97% (active); in experiment [2] (at 50.0 µM) it was 98.5% (active). Besides, the growth inhibition is 78% (active) in experiment [3] (setting [7]); 97% (active) in experiment [3] (setting [8]); 98.3% (active) in experiment [3] (at 50.0 µM); 40% in experiment [4] (setting [7]); 95% (active) in experiment [4] (setting [8]); 96.8% (active) in experiment [4] (at 50.0 µM). For the same molecule, the growth inhibition was 91% (active) in experiment [5] (setting [7]); 97% (active) in experiment [5] (setting [8]); 98.3% (active) in experiment [5] (at 50.0 µM); 92% (active) in experiment [6] (setting [7]); 96% (active) in experiment [6] (setting [8]); 98.2% (active) in experiment [6] (at 50.0 µM).

Take `CC1OC(c2ccc3c(c2)OCO3)OC1C` (configuration not stated): the growth inhibition in experiment [1] (setting [7]) was 1%; in experiment [1] (setting [8]) it was 0%; in experiment [1] (at 50.0 µM), -21.6%; in experiment [2] (setting [7]) it was -4%; in experiment [2] (setting [8]) it was -7%; in experiment [2] (at 50.0 µM) it was 20.1%. Besides, the growth inhibition in experiment [3] (setting [7]) is -4%; in experiment [3] (setting [8]), -5%; in experiment [3] (at 50.0 µM), 24.6%; in experiment [4] (setting [7]), 0%; in experiment [4] (setting [8]) it was -2%; in experiment [4] (at 50.0 µM), 70.7% (active). Moreover, the growth inhibition in experiment [5] (setting [7]) is -8%; in experiment [5] (setting [8]), -23%; in experiment [5] (at 50.0 µM), 25%; in experiment [6] (setting [7]), 2%; in experiment [6] (setting [8]), 0%; in experiment [6] (at 50.0 µM), 64.7%.

On to `Nc1ccccc1Sc1ccccc1`, for which the growth inhibition was 36% in experiment [1] (setting [7]); 58% in experiment [1] (setting [8]); 83.2% (active) in experiment [1] (at 50.0 µM); 26% in experiment [2] (setting [7]); 61% in experiment [2] (setting [8]); 77.3% (active) in experiment [2] (at 50.0 µM). Besides, the growth inhibition in experiment [3] (setting [7]) is 46%; in experiment [3] (setting [8]), 66%; in experiment [3] (at 50.0 µM), 62.5%; in experiment [4] (setting [7]) it was 29%; in experiment [4] (setting [8]), 47%; in experiment [4] (at 50.0 µM), 83.2% (active). The growth inhibition is 37% in experiment [5] (setting [7]); 73% (active) in experiment [5] (setting [8]); 64.5% in experiment [5] (at 50.0 µM); 35% in experiment [6] (setting [7]); 78% (active) in experiment [6] (setting [8]); 71% (active) in experiment [6] (at 50.0 µM).

Take `Cc1cccc[c]1[Sn]([Cl])([O][Sn]([Cl])([c]1ccccc1C)[c]1ccccc1C)[c]1ccccc1C`: the growth inhibition in experiment [1] (setting [7]) is 61%; in experiment [1] (setting [8]), 97% (active); in experiment [1] (at 50.0 µM), 88.3% (active); in experiment [2] (setting [7]), 46%; in experiment [2] (setting [8]), 98% (active); in experiment [2] (at 50.0 µM), 90.8% (active). Moreover, the growth inhibition was 40% in experiment [3] (setting [7]); 98% (active) in experiment [3] (setting [8]); 89% (active) in experiment [3] (at 50.0 µM); 20% in experiment [4] (setting [7]); 96% (active) in experiment [4] (setting [8]); 88.3% (active) in experiment [4] (at 50.0 µM). In addition, the growth inhibition in experiment [5] (setting [7]) is 42%; in experiment [5] (setting [8]), 98% (active); in experiment [5] (at 50.0 µM), 88.2% (active); in experiment [6] (setting [7]), 85% (active); in experiment [6] (setting [8]), 96% (active); in experiment [6] (at 50.0 µM), 89.5% (active).

With `CC(=O)Oc1cccc2c1C(=O)C(Br)(Br)CCC2`, the growth inhibition is 91% (active) in experiment [1] (setting [7]); 99% (active) in experiment [1] (setting [8]); 92.1% (active) in experiment [1] (at 50.0 µM); 100% (active) in experiment [2] (setting [7]); 99% (active) in experiment [2] (setting [8]); 87% (active) in experiment [2] (at 50.0 µM). Also, the growth inhibition in experiment [3] (setting [7]) is 92% (active); in experiment [3] (setting [8]), 99% (active); in experiment [3] (at 50.0 µM) it was 88.5% (active); in experiment [4] (setting [7]) it was 52%; in experiment [4] (setting [8]) it was 99% (active); in experiment [4] (at 50.0 µM) it was 89.4% (active). Moreover, the growth inhibition is 99% (active) in experiment [5] (setting [7]); 99% (active) in experiment [5] (setting [8]); 90% (active) in experiment [5] (at 50.0 µM); 99% (active) in experiment [6] (setting [7]); 99% (active) in experiment [6] (setting [8]); 93.2% (active) in experiment [6] (at 50.0 µM).
